Pf Dd2 inh: qHTS Primary assay for Inhibitors of Plasmodium falciparum Dd2 growth in vitro. P. falciparum Dd2 growth, SYBR Green, 72 h. Potency, µM (doses to about 28.9 µM), hits mostly inhibitors. actives 4.3% (n = 120,000). AID 1347417, 2020; active = well fitted inhibition curve with a large enough effect; note: nearly all actives have a fitted effect of over 65% in size
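Infected erythrocytes (Dd2, 0.3% parasitemia, 2.5% hematocrit final) are added to compound in RPMI-1640/Albumax II medium, grown 72 h at 37C in low oxygen, then lysed with saponin/Triton-X containing SYBR Green and read by fluorescence.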
Numbers stand for hits; . = inactive; [ ] = another dose, or the depositor's remark. This is one part of a sample in which hits are shown more often than they occur.

SMILES | Pf Dd2 inh
CC(=O)Nc1ccccc1-c1nc2ccccc2n(C(C)C(=O)c2ccc(C)c(C)c2)c1=O (configuration not stated) | .
CCc1cccc(-n2nnnc2N2CCN(C(=O)Nc3ccc(C)c(Cl)c3)CC2)c1 | .
COCC(=O)N1CC[C@]2(O)CCN(C(=O)c3ccccc3N(C)C)C[C@@H]2C1 | .
CC(C)c1nc2c(c(-c3ccc(O)cc3)n1)CCN(Cc1cccc3ccccc13)CC2 | 3.16µM
O=C(CCc1ccc(-c2ccc(Cl)cc2)[nH]1)N[C@@H]1C[C@@H]2OCC[C@@H]21 | .
COc1cc(/C=C/CN2CC(=O)N(C(C)C)CC(OCc3noc(C)n3)C2)ccc1O (configuration not stated) | .
CCN(CC)C(=O)c1sc2c(c1C)c(=O)n(CCc1ccccc1)c(=O)n2Cc1cccc(Cl)c1 | .
COC(=O)c1ccc2nc(C[C@@H]3C[C@@H](C(C)C)[C@H](CNC(=O)N4CCOCC4)C=C3C)[nH]c2c1 | 13µM
Cc1ccc(-n2cc3c(c2-c2ccccc2Br)c(=O)n(C)c(=O)n3C)cc1N | 13µM
CCOc1ccc(C(=O)N2CCC3(CC2)NC(=O)N(Cc2ccc(F)cc2)C3=O)cc1 | .
COc1ccccc1NC(=O)c1cc2c(N3CCSCC3)nc(C)cn2n1 | .
Cc1ccc(C2CCN(C(=O)c3cnn(-c4ccc(C)cc4)c3C3CCN(C(=O)OC(C)(C)C)CC3)C2)cc1 (configuration not stated) | .
Cc1cccc(-c2cnc3[nH]cc(CC(N)=O)c3c2)c1 | .
Cn1ccnc1-c1ccc(N2CCCC(CO)(Cc3cccc(Cl)c3)C2)nn1 (configuration not stated) | 5µM
COc1ccc(CCNC(=O)CCCN2C(=O)COc3ccc(C(C)=O)cc32)cc1OC | .
CC1CCCCC1NC(=O)c1ccc2nccn2c1 (configuration not stated) | .
C=CCS(=O)(=O)N1CCCC1C(=O)Nc1ccccc1-c1ccc(OC)cc1 (configuration not stated) | .
CCc1ccc(S(=O)(=O)N2[C@@H]3CC[C@H]2CC(NC(=O)c2ccc(F)cc2)C3)cc1 (some centres not stated) | .
Cc1cccc(C(=O)N2CCC(n3cnnc3C3CC3)CC2)c1 | .
COCCN1C(=O)c2ccccc2C(C(=O)Nc2nnc(C)s2)C12CCCCC2 (configuration not stated) | .
O=C(Cn1nc2n(c1=O)CCCC2)Nc1cccc(Br)c1 | .
Cc1ccc(CN(Cc2ccco2)C(=O)COc2ccc(C)c(C)c2)cc1 | .
CC1=C[C@@H](CN(CC2CC2)CC2CC2)[C@H](C(C)C)C[C@H]1Cc1nc2ccncc2[nH]1 | .
COCCn1ccc2c(C(=O)Nc3ccc4c(c3)C(=O)N3CCC[C@H]3C(=O)N4)cccc21 | .
CS(=O)(=O)N1CCCN(C(=O)C2CCCCC2)c2ccccc21 | .
SMILES | Pf Dd2 inh
O=C(Nc1ccc2c(c1)OCCO2)N1c2ccccc2CC1c1nc(C2CC2)no1 (configuration not stated) | .[5.79 µM]
COCCNC(=O)C[C@@H]1C[C@@H](C(C)C)[C@H](CNC(=O)C2CC2)C=C1C | 8.9µM
O=C(N[C@H](c1ccccn1)C1CC(O)C1)c1cc(=O)n(-c2ccccc2)[nH]1 (some centres not stated) | 1.4µM
CC(C)n1c(C2CCCN(C(=O)C3CC3)C2)nn(C)c1=O (configuration not stated) | .
COC(=O)CC1c2cc(OC)c(OC)cc2CCN1C(=O)Nc1ccc(C)cc1Cl (configuration not stated) | .
O=C(c1cccnc1CCC1COc2ccccc2O1)N1CCCC1 (configuration not stated) | .
COc1cncc(NC(=O)C2=NO[C@@H]3CN(Cc4ccc(O)c(Cl)c4)C[C@H]23)c1 | .
C[S+](=O)([O-])N1Cc2ccccc2CC2(CCN(Cc3ccccn3)CC2)C1 | .
C[S+](=O)([O-])c1ccc(-c2nc(C(=O)N3CCOCC3)n3ccccc23)cc1 | .
COc1cccc(S(=O)(=O)N2CCCCC2c2nc(C3CC3)n[nH]2)c1 (configuration not stated) | .
COc1ccc(-c2cc3nc4c(c(=O)n3[nH]2)CN(C(=O)Cc2ccc(NC(C)=O)cc2)CC4)cc1 | .[5.79 µM]
COc1ccc(CCC(=O)N2CCC(Cc3nc(-c4ccccc4)no3)CC2)cc1 | .
O=C(N[C@@H]1CCN(C(=O)CCc2ccccc2F)C[C@H]1O)c1ccccn1 | .
O=C(NCc1cccs1)c1ccc(CSc2nc3ccncc3n2Cc2ccccc2F)cc1 | 13µM
Cc1noc(C)c1-c1cc(-c2ccncc2)cn2cncc12 | .
Cc1ccccc1Cn1c(CN2CCC(C(=O)NCCN(C)C)CC2)cc2ccccc21 | 1µM
NC(=O)COc1ccc(C(=O)N[C@@H]2CN(C(=O)Nc3cccc(C(F)(F)F)c3)CCC[C@H]2O)cc1 | .
Cc1nc(-c2ccccc2)sc1-c1ccc(SCC(=O)NCc2ccc(Cl)cc2)nn1 | .
CCOc1ccccc1N1CC(c2nc3ccccc3n2Cc2c(C)cc(C)cc2C)CC1=O (configuration not stated) | .
O=C(Cn1cccc1-c1nc(-c2ccccc2)no1)NCCCc1ccccc1 | .
CC(C)(C)OC(=O)N1CCC(c2c(C(=O)N3CCN(c4ncccn4)CC3)cnn2-c2ccc(F)cc2F)CC1 | .
CCN1c2cc(C(=O)Nc3ccc(OC(F)(F)F)cc3)ccc2C(=O)N2CCCCC21 (configuration not stated) | 1.8µM
CC(=O)NCc1ccc(-c2cc(NC3CCCC3)nc3[nH]ccc23)nc1 | .
CC(C)Oc1cccc2c1c(NC(=O)C1CC(=O)N(C)C1)nn2Cc1ccccc1 (configuration not stated) | .
CCn1c(=O)n(CC)c2cc(N3CCCCC3)c(NC(=O)Nc3ccccc3Cl)cc21 | 10µM
SMILES | Pf Dd2 inh
COCC1CN(Cc2cccc(OC(F)(F)F)c2)CC12CCNCC2 (configuration not stated) | 1.3µM
Fc1ccc(-c2ccc(CNCCSc3nnnn3-c3ccccc3)o2)cc1Cl | .
CN1C(=O)CCC2(CNC(=O)c3cccnc3)CCCC=C12 (configuration not stated) | .
COc1ccccc1C(=O)N1CCc2nc(C)nc(-c3ccc(Cl)cc3)c2C1 | .
O=C(NC1CCCc2c1[nH]c1ccccc21)c1ccccn1 (configuration not stated) | .
CSc1cccc(NC(=O)c2ccc3c(c2)c(C)c(C)n3Cc2ccc(F)cc2)c1 | 10µM
Cc1ccc(N2CCC(NC(=O)c3ccc(C#N)cc3)C2=O)cc1C (configuration not stated) | .
CN(CC1CCOC1)C(=O)Nc1cccc(Cl)c1 (configuration not stated) | .[5.79 µM]
Cc1ccc(C2NC(=O)N(CC(=O)Nc3ccc(Br)cc3F)C3=C2C(=O)OC3)cc1 (configuration not stated) | .
c1ccc(N2CC3(CN(CC4CC4)CC3CNc3cccnc3)C2)cc1 (configuration not stated) | .
CCN1CCN(Cc2cn(-c3ccccc3F)nc2-c2cc(C)sc2C)CC1 | 11µM
Cc1cccc(OCC2(CNC(=O)c3cnccn3)C[C@@H](O)[C@@H](O)C2)n1 (some centres not stated) | .
CCOc1ccc(NC(=O)C2CCCN(c3nnc(C)c4c(C)n(-c5ccccc5)nc34)C2)cc1 (configuration not stated) | .

High-throughput results deposited in PubChem BioAssay by National Center for Advancing Translational Sciences (NCATS).
